# Laboratory results taken from PubChem BioAssay AID602142 (NMMLSC, 2011).
# Where “and” joins values, the source holds several entries; their conditions need not be identical. Equal entries are not always repeated. This is one part of the list. Values without a mark were called inactive. No rule for the calls is given here.
# Target: Lethal factor (Bacillus anthracis) (UniProt P15917)
# Experiment: anthrax lethal factor cleavage blockers – biochemical, multiplex microsphere, cherry pick 1, confirmation (AID 602142)
# Settings: multiplex microsphere protease cleavage assay, LF; at 10 µM; stronger effect = higher value
# Sequence of Lethal factor (Bacillus anthracis) (P15917 whole entry, looked up): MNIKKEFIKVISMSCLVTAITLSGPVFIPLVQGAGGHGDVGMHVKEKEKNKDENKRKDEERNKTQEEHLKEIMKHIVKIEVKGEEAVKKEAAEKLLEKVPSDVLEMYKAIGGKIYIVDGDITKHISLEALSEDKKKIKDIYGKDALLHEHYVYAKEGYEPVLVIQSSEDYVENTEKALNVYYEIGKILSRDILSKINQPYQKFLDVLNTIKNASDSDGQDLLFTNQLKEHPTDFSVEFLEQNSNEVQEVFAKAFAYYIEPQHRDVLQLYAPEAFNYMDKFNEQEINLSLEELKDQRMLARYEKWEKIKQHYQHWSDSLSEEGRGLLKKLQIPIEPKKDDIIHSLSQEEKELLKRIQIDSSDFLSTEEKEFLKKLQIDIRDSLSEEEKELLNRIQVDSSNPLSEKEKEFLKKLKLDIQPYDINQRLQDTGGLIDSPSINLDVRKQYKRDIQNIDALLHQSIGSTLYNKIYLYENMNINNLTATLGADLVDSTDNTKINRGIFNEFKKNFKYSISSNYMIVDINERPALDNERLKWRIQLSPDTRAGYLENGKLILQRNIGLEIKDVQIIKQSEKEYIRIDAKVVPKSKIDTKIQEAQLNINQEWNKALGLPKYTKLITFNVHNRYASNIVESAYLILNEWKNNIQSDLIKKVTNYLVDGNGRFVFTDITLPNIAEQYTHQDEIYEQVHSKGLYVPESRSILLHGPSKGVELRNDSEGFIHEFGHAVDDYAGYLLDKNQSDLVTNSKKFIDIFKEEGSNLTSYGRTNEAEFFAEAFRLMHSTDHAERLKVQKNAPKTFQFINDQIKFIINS
row,SMILES,inhibition
1,CN(C(=O)c1ccccn1)c1nnc(-c2ccccn2)s1,-4.3%
2,COc1ccc(C2CC(c3cccs3)=NN2c2nc(C)c(C(C)=O)s2)cc1OC (configuration not stated),10.5% and 15.1%
3,Cc1ccccc1NC(=O)c1cc(S(=O)(=O)Nc2cccc(C(=O)O)c2)ccc1Cl,-0.5%
4,Cc1ccc(C(=O)COc2cccc(NC(=O)c3ccco3)c2)cc1,-1.8%
5,COc1ccc(Br)cc1CNCCc1cccc(Cl)c1,3.2%
6,CC(=O)c1cccc(NC(=O)N2CCCC2C(=O)NCCc2ccccc2)c1 (configuration not stated),4.9%
7,Cc1cc(S(=O)(=O)NC2CCCC2)ccc1-n1cnnn1,-3.6%
8,CC(=O)Nc1ccc(Oc2ccc3c(c2)C(=O)NC3=O)cc1,0.6%
9,Cc1c(NC(=O)c2cccnc2)c(=O)n(-c2ccccc2)n1C,4.2%
10,CCOc1ccc(NC(=O)CC(Cc2ccc(Cl)cc2)C(=O)O)cc1 (configuration not stated),2.3%
11,CC1CCc2c(sc3nc4n(c(=O)c23)CCS4)C1 (configuration not stated),3.6%
12,Cc1cccc2cc3c(N)c(C(=O)N4CCCc5ccccc54)sc3nc12,13.6%
13,COc1ccccc1C1CCN(C(=S)Nc2ccc(Br)cc2)CC1,1.5%
14,Clc1ccc(-c2ncc3ccccn23)c(Cl)c1,2.1%
15,CCOc1nnc(C)c2c(C)n(-c3cccc(Cl)c3)nc12,3.5%
16,COc1ccccc1CNC(=O)C1Cc2ccccc2C(=O)O1 (configuration not stated),1.5%
17,COc1ccc(N(CC(=O)NCCSCc2cccc(Cl)c2)S(C)(=O)=O)cc1,-1.8%
18,CC(C)Cc1nnc(NC(=O)CCC(=O)Nc2ccc3cn[nH]c3c2)s1,-2.6%
19,CCOCC(=O)NCc1ccc2c(c1)cc(C)n2C,-1%
20,Cc1ccc(-c2nc(-c3cccnc3)sc2CC(=O)Nc2ccc(C)c(Cl)c2)cc1,1.7%
21,O=C(O)c1cc(S(=O)(=O)NC2CCCc3ccccc32)ccc1O (configuration not stated),1.4%
22,COc1ccc(C(=O)Nc2nc(-c3ccc(OC)cc3)c(-c3ccc([N+](=O)[O-])cc3)s2)cc1,15.9%
